# Publication PMC7862700, “An all-to-all approach to the identification of sequence-specific readers for epigenetic DNA modifications on cytosine”
# Tests used:
# Experiment in all cases: DAPPL (digital affinity profiling via proximity ligation, sequencing); 10 mM Tris-HCl pH 7.5, 50 mM NaCl, 1 mM DTT, 4% glycerol, room temperature, 30 min; GST-TFs on glutathione beads, 16-mer random dsDNA library, 0.1% formaldehyde crosslink after washing; high values mean tight binding
# FLI1 = target: T1, FLI1 (Homo sapiens, UniProt Q01543 1-452); conditions: protein: recombinant; tags: N-terminal GST; dsDNA, one strand shown
# T1 sequence: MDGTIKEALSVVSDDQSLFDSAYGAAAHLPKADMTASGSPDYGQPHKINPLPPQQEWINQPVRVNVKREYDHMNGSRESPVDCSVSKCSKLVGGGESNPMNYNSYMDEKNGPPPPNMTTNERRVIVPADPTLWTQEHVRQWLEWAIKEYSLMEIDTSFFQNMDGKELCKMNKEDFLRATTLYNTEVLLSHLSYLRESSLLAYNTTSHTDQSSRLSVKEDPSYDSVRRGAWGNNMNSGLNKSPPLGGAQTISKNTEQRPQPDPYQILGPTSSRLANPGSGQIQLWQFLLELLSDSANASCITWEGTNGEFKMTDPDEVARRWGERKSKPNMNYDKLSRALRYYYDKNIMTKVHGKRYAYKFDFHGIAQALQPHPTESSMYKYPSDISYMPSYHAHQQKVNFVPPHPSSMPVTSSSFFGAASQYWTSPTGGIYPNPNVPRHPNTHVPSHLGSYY
# Summary of the method: (§1)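 Human transcription factors carrying a GST fusion were produced in yeast, bound to glutathione beads, tagged with DNA barcodes and pooled together with a tag-only sample. Each pool was held with 200 nmole of a random double-stranded 16-mer DNA library in Tris/NaCl/DTT/glycerol buffer for 30 min at room temperature, then washed, crosslinked in 0.1% formaldehyde, proximity-ligated with BsaI/T4 ligase (1 h, 37 °C), PCR-amplified and sequenced on an Illumina NextSeq500. Binding signal is the read frequency of each hexamer for a given factor divided by its frequency in the tag-only sample.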
# ELK1 = target: T2, ELK1 (Homo sapiens, UniProt P19419 1-428); conditions: protein: recombinant; tags: N-terminal GST; dsDNA, one strand shown
# T2 sequence: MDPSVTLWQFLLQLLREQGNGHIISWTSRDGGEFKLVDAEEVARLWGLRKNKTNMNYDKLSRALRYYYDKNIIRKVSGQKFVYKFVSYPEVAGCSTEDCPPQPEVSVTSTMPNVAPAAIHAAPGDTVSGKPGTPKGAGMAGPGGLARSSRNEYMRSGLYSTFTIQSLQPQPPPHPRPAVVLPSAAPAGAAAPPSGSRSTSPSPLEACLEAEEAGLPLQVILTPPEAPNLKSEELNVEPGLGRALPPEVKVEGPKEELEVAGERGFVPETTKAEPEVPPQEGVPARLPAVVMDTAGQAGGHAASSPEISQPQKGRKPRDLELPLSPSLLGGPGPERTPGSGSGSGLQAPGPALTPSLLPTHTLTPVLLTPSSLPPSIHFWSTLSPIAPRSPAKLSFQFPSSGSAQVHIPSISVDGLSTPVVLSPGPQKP
# Summary of the method: as §1
# GABPA = target: T3, GABPA (Homo sapiens, UniProt Q06546 1-454); conditions: protein: recombinant; tags: N-terminal GST; dsDNA, one strand shown
# T3 sequence: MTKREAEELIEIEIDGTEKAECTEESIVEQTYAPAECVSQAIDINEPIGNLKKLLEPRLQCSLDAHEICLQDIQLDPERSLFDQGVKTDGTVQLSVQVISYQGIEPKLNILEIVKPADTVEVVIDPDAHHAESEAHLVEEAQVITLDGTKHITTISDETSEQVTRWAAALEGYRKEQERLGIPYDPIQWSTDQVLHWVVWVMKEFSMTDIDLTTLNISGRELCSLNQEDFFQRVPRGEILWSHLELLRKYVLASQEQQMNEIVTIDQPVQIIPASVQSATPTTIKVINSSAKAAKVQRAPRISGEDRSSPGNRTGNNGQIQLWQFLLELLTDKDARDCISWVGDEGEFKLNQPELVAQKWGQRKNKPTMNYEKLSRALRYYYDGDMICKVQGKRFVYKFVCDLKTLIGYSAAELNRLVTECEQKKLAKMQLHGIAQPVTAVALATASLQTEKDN
# Summary of the method: as §1
# ERG = target: T4, ERG (Homo sapiens, UniProt P11308 1-479); conditions: protein: recombinant; tags: N-terminal GST; dsDNA, one strand shown
# T4 sequence: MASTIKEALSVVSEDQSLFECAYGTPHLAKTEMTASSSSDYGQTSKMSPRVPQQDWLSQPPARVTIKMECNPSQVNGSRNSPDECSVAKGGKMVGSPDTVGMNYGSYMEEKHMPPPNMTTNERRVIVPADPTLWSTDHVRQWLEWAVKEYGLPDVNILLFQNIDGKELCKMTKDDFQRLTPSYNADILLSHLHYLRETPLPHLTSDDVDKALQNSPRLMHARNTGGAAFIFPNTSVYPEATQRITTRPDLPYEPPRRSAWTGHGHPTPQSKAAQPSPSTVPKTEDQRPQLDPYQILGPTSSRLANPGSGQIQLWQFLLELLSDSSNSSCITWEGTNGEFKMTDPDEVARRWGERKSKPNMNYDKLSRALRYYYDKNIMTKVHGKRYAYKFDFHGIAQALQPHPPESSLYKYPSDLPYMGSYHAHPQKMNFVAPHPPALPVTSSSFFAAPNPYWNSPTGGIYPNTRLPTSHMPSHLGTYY
# Summary of the method: as §1
# ELF1 = ELF1 (Homo sapiens, UniProt P32519 1-619); conditions: protein: recombinant; tags: N-terminal GST; dsDNA, one strand shown
# Summary of the method: as §1
# EHF = target: T5, EHF (Homo sapiens, UniProt Q9NZC4 1-300); conditions: protein: recombinant; tags: N-terminal GST; dsDNA, one strand shown
# T5 sequence: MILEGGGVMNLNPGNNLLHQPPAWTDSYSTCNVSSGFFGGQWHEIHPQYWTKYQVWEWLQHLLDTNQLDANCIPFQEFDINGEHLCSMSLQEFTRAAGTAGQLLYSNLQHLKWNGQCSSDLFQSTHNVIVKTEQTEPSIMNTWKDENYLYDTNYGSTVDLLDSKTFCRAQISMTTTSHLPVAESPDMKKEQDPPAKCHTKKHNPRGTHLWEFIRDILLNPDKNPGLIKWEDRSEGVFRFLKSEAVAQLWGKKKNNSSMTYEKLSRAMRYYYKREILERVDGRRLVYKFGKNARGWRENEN
# Summary of the method: as §1
# SPI1 = SPI1 (Homo sapiens, UniProt P17947 1-270); conditions: protein: recombinant; tags: N-terminal GST; dsDNA, one strand shown
# Summary of the method: as §1
# SPIB = SPIB (Homo sapiens, UniProt Q01892 1-262); conditions: protein: recombinant; tags: N-terminal GST; dsDNA, one strand shown
# Summary of the method: as §1
# ELK3 = target: T6, ELK3 (Homo sapiens, UniProt P41970 1-407); conditions: protein: recombinant; tags: N-terminal GST; dsDNA, one strand shown
# T6 sequence: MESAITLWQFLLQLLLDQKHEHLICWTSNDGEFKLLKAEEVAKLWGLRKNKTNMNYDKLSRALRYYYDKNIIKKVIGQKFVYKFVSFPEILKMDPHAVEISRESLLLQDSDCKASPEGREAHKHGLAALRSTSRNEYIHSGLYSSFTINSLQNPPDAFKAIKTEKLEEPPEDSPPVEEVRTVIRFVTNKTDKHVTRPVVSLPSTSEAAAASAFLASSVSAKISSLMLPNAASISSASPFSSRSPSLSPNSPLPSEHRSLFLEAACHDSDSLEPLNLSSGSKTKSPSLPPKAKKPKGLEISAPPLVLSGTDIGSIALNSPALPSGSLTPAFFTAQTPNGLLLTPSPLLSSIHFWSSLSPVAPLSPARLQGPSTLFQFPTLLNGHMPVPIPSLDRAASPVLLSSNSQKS
# Summary of the method: as §1
# FEV = target: T7, FEV (Homo sapiens, UniProt Q99581 1-238); conditions: protein: recombinant; tags: N-terminal GST; dsDNA, one strand shown
# T7 sequence: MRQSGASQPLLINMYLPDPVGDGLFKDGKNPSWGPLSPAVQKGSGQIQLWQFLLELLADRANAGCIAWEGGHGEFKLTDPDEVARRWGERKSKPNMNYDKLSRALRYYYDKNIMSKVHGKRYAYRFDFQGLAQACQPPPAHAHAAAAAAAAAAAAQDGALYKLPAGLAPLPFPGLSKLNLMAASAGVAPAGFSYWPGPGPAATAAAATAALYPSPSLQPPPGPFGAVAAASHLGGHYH
# Summary of the method: as §1
# ETV5 = ETV5 (Homo sapiens, UniProt P41161 1-510); conditions: protein: recombinant; tags: N-terminal GST; dsDNA, one strand shown
# Summary of the method: as §1
# HSF1 = HSF1 (Homo sapiens, UniProt Q00613 1-529); conditions: protein: recombinant; tags: N-terminal GST; chain copies: 3; dsDNA, one strand shown
# Summary of the method: as §1
# SPIC = target: T8, SPIC (Homo sapiens, UniProt Q8N5J4 1-248); conditions: protein: recombinant; tags: N-terminal GST; dsDNA, one strand shown
# T8 sequence: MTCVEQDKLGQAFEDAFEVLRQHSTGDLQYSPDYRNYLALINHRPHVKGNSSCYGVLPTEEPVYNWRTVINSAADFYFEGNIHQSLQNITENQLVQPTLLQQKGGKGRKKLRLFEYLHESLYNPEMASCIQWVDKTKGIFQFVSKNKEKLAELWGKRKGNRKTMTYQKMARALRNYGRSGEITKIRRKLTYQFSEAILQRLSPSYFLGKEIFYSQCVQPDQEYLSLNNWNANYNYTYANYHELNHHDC
# Summary of the method: as §1
# ELF4 = ELF4 (Homo sapiens, UniProt Q99607 1-663); conditions: protein: recombinant; tags: N-terminal GST; dsDNA, one strand shown
# Summary of the method: as §1
# ELK4 = target: T9, ELK4 (Homo sapiens, UniProt P28324-2 1-405); conditions: protein: recombinant; tags: N-terminal GST; dsDNA, one strand shown
# T9 sequence: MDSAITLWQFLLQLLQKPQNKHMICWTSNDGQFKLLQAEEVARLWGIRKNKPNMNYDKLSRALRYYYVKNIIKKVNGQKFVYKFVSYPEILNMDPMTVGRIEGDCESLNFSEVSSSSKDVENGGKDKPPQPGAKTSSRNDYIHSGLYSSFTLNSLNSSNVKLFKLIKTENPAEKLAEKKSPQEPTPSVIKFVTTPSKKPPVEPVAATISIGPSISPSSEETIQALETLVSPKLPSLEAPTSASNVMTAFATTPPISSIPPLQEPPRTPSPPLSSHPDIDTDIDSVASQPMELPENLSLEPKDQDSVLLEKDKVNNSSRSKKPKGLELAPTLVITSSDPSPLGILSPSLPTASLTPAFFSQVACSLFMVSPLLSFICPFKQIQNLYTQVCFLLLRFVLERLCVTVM
# Summary of the method: as §1
# ETV2 = target: T10, ETV2 (Homo sapiens, UniProt O00321 1-342); conditions: protein: recombinant; tags: N-terminal GST; dsDNA, one strand shown
# T10 sequence: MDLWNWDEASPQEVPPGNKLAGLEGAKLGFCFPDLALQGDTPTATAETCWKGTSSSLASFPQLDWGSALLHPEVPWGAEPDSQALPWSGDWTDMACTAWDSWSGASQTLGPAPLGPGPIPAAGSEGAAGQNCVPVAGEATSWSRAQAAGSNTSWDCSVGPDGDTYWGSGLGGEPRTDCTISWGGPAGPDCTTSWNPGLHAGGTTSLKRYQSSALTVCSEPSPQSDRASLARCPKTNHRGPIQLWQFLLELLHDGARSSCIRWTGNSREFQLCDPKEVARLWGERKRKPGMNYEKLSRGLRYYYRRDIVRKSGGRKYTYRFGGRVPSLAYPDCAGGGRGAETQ
# Summary of the method: as §1
# ELF3 = target: T11, ELF3 (Homo sapiens, UniProt P78545 1-371); conditions: protein: recombinant; tags: N-terminal GST; dsDNA, one strand shown
# T11 sequence: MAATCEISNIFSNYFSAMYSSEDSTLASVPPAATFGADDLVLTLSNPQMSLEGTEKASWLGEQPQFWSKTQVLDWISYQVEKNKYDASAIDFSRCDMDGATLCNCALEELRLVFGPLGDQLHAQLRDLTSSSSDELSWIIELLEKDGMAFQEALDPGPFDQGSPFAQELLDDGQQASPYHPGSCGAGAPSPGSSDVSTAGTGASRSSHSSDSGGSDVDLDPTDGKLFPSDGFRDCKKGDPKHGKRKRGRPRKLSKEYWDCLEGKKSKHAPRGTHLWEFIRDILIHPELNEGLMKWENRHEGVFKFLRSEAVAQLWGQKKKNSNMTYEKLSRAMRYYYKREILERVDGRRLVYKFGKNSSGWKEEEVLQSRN
# Summary of the method: as §1
# CRX = CRX (Homo sapiens, UniProt O43186 1-299); conditions: protein: recombinant; tags: N-terminal GST; dsDNA, one strand shown
# Summary of the method: as §1
# ETV1 = ETV1 (Homo sapiens, UniProt P50549 1-477); conditions: protein: recombinant; tags: N-terminal GST; dsDNA, one strand shown
# Summary of the method: as §1
# Sequence of SPIB (Q01892 whole entry): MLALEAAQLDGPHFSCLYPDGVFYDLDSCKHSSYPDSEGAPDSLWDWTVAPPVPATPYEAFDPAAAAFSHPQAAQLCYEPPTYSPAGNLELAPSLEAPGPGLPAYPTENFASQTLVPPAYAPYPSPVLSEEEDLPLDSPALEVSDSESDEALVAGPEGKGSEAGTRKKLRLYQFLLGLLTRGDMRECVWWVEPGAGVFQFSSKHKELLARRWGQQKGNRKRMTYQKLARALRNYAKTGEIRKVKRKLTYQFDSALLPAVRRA
# Sequence of ELF1 (P32519 whole entry): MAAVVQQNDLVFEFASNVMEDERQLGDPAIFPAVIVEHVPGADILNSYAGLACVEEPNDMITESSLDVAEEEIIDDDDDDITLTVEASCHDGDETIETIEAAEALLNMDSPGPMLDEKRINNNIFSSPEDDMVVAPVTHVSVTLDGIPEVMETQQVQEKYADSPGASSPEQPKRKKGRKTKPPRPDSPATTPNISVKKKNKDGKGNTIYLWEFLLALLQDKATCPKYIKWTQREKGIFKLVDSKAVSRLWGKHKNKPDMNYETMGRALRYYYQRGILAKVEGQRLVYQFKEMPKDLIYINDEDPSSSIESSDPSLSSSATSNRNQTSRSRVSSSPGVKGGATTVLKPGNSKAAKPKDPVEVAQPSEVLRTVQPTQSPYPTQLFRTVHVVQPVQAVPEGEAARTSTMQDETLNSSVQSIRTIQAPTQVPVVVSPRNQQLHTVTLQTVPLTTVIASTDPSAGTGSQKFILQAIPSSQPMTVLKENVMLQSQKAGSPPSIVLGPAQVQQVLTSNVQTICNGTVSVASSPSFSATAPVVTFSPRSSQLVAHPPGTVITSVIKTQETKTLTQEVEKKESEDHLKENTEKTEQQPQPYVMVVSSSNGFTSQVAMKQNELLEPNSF
# Sequence of HSF1 (Q00613 whole entry): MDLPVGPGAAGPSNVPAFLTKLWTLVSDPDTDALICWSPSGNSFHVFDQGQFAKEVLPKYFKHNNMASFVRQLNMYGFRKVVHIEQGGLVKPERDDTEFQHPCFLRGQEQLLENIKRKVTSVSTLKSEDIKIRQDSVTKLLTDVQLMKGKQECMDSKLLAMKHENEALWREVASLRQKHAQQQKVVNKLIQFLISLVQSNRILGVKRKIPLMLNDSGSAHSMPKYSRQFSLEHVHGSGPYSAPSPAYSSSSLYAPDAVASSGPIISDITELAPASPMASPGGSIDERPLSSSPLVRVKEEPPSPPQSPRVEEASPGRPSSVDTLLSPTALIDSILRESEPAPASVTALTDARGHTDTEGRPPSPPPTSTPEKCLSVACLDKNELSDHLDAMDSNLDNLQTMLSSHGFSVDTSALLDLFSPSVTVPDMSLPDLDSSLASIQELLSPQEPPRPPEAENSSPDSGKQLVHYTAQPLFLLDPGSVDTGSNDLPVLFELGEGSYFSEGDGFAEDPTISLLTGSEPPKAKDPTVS
# Sequence of ELF4 (Q99607 whole entry): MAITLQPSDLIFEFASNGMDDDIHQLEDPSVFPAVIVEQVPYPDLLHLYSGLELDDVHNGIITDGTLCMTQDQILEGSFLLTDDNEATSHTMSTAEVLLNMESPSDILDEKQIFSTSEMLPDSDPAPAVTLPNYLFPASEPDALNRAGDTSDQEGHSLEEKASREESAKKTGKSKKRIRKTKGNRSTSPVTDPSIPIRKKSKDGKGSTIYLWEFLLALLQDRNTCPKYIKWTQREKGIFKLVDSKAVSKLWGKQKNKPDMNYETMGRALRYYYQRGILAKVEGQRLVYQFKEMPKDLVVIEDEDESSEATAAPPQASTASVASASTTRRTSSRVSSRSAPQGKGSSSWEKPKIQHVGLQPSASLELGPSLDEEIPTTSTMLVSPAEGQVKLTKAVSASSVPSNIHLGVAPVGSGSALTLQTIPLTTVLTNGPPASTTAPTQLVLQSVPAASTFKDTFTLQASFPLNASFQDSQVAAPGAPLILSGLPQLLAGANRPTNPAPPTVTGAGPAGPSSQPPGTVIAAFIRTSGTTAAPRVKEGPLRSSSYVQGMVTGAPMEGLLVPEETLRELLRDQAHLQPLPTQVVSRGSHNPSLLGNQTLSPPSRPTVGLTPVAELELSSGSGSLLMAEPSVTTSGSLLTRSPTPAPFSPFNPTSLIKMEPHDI
# Sequence of ETV1 (P50549 whole entry): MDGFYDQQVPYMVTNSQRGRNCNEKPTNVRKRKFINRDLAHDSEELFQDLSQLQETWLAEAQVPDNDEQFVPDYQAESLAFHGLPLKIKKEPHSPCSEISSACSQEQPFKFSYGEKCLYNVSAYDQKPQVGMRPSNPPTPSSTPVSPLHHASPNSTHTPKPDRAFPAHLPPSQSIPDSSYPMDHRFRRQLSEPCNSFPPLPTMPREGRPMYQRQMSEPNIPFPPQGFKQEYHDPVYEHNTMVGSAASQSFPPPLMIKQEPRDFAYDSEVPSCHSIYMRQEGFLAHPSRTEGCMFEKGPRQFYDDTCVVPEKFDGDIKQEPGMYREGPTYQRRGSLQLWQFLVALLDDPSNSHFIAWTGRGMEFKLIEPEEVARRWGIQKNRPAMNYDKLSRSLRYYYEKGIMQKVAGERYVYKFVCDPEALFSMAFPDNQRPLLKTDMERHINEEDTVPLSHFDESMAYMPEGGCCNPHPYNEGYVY
# Sequence of CRX (O43186 whole entry): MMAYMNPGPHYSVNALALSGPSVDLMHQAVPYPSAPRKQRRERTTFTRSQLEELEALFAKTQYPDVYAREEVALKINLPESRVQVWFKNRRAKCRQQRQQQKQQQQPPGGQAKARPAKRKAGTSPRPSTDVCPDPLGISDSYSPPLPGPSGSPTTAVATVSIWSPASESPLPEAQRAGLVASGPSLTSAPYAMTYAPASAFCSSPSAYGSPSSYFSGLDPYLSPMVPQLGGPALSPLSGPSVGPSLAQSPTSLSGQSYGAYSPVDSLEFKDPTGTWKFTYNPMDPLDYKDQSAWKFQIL
# Sequence of ETV5 (P41161 whole entry): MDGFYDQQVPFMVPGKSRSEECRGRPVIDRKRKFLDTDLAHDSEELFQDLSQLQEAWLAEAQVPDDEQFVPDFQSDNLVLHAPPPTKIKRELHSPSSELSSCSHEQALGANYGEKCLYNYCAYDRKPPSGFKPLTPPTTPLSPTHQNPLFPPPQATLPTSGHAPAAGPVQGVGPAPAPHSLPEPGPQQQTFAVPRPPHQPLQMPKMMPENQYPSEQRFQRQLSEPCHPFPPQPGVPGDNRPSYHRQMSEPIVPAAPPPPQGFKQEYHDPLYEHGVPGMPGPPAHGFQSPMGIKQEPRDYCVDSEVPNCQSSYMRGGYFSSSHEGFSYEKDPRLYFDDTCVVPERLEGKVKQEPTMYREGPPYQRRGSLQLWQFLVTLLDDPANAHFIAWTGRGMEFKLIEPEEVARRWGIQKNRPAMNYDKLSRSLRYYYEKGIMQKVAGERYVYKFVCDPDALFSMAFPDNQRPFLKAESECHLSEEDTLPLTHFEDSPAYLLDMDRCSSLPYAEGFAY
sequence,measurement,setting,value
CTAATG,binding signal,FLI1,"1.34 fold enrichment (6-mer frequency, TF over GST control)"
same,binding signal,ELK1,"1.22 fold enrichment (6-mer frequency, TF over GST control)"
same,binding signal,GABPA,"1.26 fold enrichment (6-mer frequency, TF over GST control)"
same,binding signal,ERG,"1.18 fold enrichment (6-mer frequency, TF over GST control)"
same,binding signal,ELF1,"1.23 fold enrichment (6-mer frequency, TF over GST control)"
same,binding signal,EHF,"1.28 fold enrichment (6-mer frequency, TF over GST control)"
same,binding signal,SPI1,"1.26 fold enrichment (6-mer frequency, TF over GST control)"
same,binding signal,SPIB,"1.26 fold enrichment (6-mer frequency, TF over GST control)"
same,binding signal,ELK3,"1.46 fold enrichment (6-mer frequency, TF over GST control)"
same,binding signal,FEV,"1.16 fold enrichment (6-mer frequency, TF over GST control)"
same,binding signal,ETV5,"1.25 fold enrichment (6-mer frequency, TF over GST control)"
same,binding signal,HSF1,"1.31 fold enrichment (6-mer frequency, TF over GST control)"
same,binding signal,SPIC,"1.35 fold enrichment (6-mer frequency, TF over GST control)"
same,binding signal,ELF4,"1.36 fold enrichment (6-mer frequency, TF over GST control)"
same,binding signal,ELK4,"1.34 fold enrichment (6-mer frequency, TF over GST control)"
same,binding signal,ETV2,"1.12 fold enrichment (6-mer frequency, TF over GST control)"
same,binding signal,ELF3,"1.27 fold enrichment (6-mer frequency, TF over GST control)"
same,binding signal,CRX,"1.6 fold enrichment (6-mer frequency, TF over GST control)"
same,binding signal,ETV1,"1.29 fold enrichment (6-mer frequency, TF over GST control)"
